These results are taken from PubChem BioAssay (NCI).

Molecules are shown by their SMILES. This is part of a sample that, as a whole, favours compounds with a hit. Of some 83,000 tested, about 20% had one in any assay.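 Activity criterion: percent growth below 10, measured after cells in 96-well plates were exposed to a single compound concentration for 48 hours.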 Values without a mark were called inactive. Activity calls are given as the source filed them.

The subject of this experiment is ACHN renal. Kind of experiment: NCI-60 one-dose screen, 48 h (100 = growth as untreated, 0 = no growth, -100 = all killed). The settings on record: 10 µM unless noted. As for the experimental part: Growth inhibition of the ACHN human tumor cell line is measured as a screen for anti-cancer activity. Cells are grown in 96 well plates and exposed to the test compound for 48 hours. Compounds are tested at a single concentration, which is 10^-5 M for most compounds. The reported endpoint is percent growth (GI% or GIPRCNT), where numbers from 0 - 100% represent growth inhibition, and numbers from -100% - 0 represent cell death. For example, a value of 40 represents 60% growth inhibition. A value of 0 means no net growth occurred over the course of the experiment. A value of -40 indicates 40% of cells at the beginning of the experiment died by the end of the experiment. A value of -100 means all cells are dead at the end of the experiment.
NCI-60 Human Tumor Cell Lines Screen was performed using the standard one-dose NCI protocol, which is described in more detail at https://dtp.cancer.gov/discovery_development/nci-60/default.htm.
Compounds with GIPRCNT values below 10 were considered active. Activity score was based on GIPRCNT using the following formula: […]
Score is 0 for GIPRCNT values of 100 or above, 50 for GIPRCNT values of 0, and 100 for GIPRCNT values of -100.
For the molecule `CCC(C)Oc1cc(/C=N/NC(=O)c2cnn3c2NC(c2ccccc2)C3)ccc1OC` (stereo not given), the growth is 40.7%. In the case of `Cc1ccc(NS(=O)(=O)c2ccc(-c3cnc(C4CC4)o3)cc2)cc1`, the growth was 46.6%. `O=c1c2c(=NCCN3CCCC3)cc3c(=O)n(CCCN4CCOCC4)c(=O)c4c(-c5ccc(CN6CCCC6)cc5)cc(c(O)n1CCCN1CCOCC1)c2c4-3`: the growth was -4.38% (active). On to `C=C[C@H]1C[C@@H]2C[C@@H]3[C@H]4C/C=C\C(=O)NCCCC5NC(=O)C(=C(O)/C=C/[C@@H]4CC(=O)[C@H]3[C@@H]2[C@H]1C)C5=O` (stereo not given in full), for which the growth was -93.3% (active). Regarding `NS(=O)(=O)c1cc(Br)c2c(c1)S(=O)(=O)NCN2`, the growth is 111%. `Oc1cccc(Nc2nc(-c3ccccn3)cs2)c1`: the growth is 102%. With `Cc1ccc2nc(NC(=O)CSC(=S)N3CCN(C)CC3)sc2c1`, the growth is 100%. Consider `COc1ccc(/C=C2\CN(Cc3cn(CCCNc4ccnc5cc(Cl)ccc45)nn3)C/C(=C\c3ccc(OC)c(OC)c3)C2=O)cc1OC`, for which the growth was -38% (active).

For `O=C1/C(=C/c2ccccc2F)CNC/C1=C\c1ccccc1F`, the growth was -48.9% (active). On to `CN1CCn2c(c(Sc3ccc(C(=O)NO)cc3)c3ccccc32)C1=O`, for which the growth was 36.6%. For the molecule `COc1cc(/C=C/C(=O)C2=C(/C=C/c3ccc(O)c(OC)c3)NC(=O)NC2c2ccc(O)c(OC)c2)ccc1O` (stereo not given), the growth was 88.2%.

`O=C1C(Br)=C(c2ccccc2)C(=O)C(Br)=C1c1ccccc1`: the growth was 92.2%.

Turning to `COc1cc(-c2nc(SC(C)C)nc(Nc3ccccc3C)c2C#N)cc(OC)c1OC`, the growth was 101%. `CCOC(=O)c1[nH]c2cc(Cl)ccc2c1[C@@H](C(=O)NC(C)(C)C)N(CC)C(=O)CCCCC#Cc1cccc2c1CN(C1CCC(=O)NC1=O)C2=O` (stereo not given in full): the growth was 13%. Regarding `CCOC(=O)c1c(Cl)c2c(n1Cc1cc(OC)cc(OC)c1)-c1oncc1CCC2`, the growth was 48.3%.

`COC(=O)/C=C1/CCC2C3CCC4=CC(=O)C(Br)CC4(C)C3C(=O)CC12C` (stereo not given): the growth is 72.5%. Regarding `COc1c(O)c2c3c(c1OC)-c1ccccc1CC3N(S(=O)(=O)c1ccc(C)cc1)CC2` (stereo not given), the growth was 50%. For `Cn1c2c(cc(S(=O)(=O)c3ccccc3)c1=O)CCc1c-2cnn1-c1cccc(Cl)c1`, the growth was -87.9% (active).

With `CCOC(=O)c1c(-c2cc(OC)c(OC)c(OC)c2)csc1N`, the growth was 99.2%. Regarding `O=c1oc2ccccc2cc1-c1csc(N/N=C/c2cc3ccccc3nc2Cl)n1`, the growth was 101%. On to `CCOC(=O)C(CC(c1ccccc1)N1CCCCC1)[N+](=O)[O-]` (stereo not given), for which the growth was 72.6%. Regarding `COc1cc(/C=N/NC(=O)c2cnn3c2NC(c2ccccc2)C3)ccc1OC1CCCC1` (stereo not given), the growth is 35.6%. Under `CCCCCn1c(=N)n(CC(O)COc2cccc(C)c2)c2ccccc21` (stereo not given) stands 10.7%; under `COc1cc(/C=C/C(=O)CC(=O)/C=C/c2cc(Br)c(OC)c(OC)c2)cc(Br)c1OC`, 109%; under `Clc1cccc(Cl)c1Nc1ccc2nnc(-c3ccncc3)n2n1`, 105%. As for `O=C1/C(=C/c2ccc(F)cc2)CN(Cc2cn(CCNc3ccnc4cc(Cl)ccc34)nn2)C/C1=C\c1ccc(F)cc1`, the growth is -100% (active). Consider `COc1ccc(-c2c3c(N)c4c(nc3nc3c2c(C)nn3-c2ccccc2)CCCC4)cc1`, for which the growth is 77.4%. As to `FC(F)(F)c1cc(CNc2nc(Cl)ncc2Br)cc(C(F)(F)F)c1`, the growth was 94.5%. Under `CC(=O)c1cc(C)c(OC(=O)c2ccccc2)c(C)c1` stands 103%; under `Cc1ccc(C2SCC(=O)N2NC(=O)c2[nH]c3ccc(F)cc3c2-c2ccccc2)cc1` (stereo not given), 89.9%. In the case of `CC(C)(C)[Si](C)(C)OC1[C@@H](COC(=O)NC(=O)CCl)O[C@@H](n2cnc3c(N)ncnc32)[C@H]1O[Si](C)(C)C(C)(C)C` (stereo not given in full), the growth is 61.4%.

With `O=C1C(N2CCOCC2)=Cc2cccc3cccc1c23`, the growth is 96.3%. As for `CC(C)OC1=C(Cl)C(=O)c2ccccc2C1=O`, the growth is 98.5%. To `O=C1/C(=C/c2ccc(Cl)cc2)N=C(c2ccccc2)N1CCc1cccs1` belongs 43%; to `COc1ccc(OC2=C(C#N)C(=N)N3c4ccccc4Sc4ccccc4C3N2)cc1` (stereo not given), 83.3%. As to `CCCCCCCCCCCCSC1=CC(=O)C=CC1=O`, the growth is 81%. For the molecule `CON=C1C[C@]2(C[C@@H]3C[C@@H](C/C=C(\C)C[C@@H](C)/C=C/C=C4\CO[C@@H]5[C@H](O)C(C)=C[C@@H](C(=O)O3)[C@]45O)O2)O[C@H](/C(C)=C/C(C)C)[C@H]1C`, the growth is 44.3%.

Turning to `Cc1ccccc1-n1nnc(C(=O)Nc2ccc(-c3ccccc3)cn2)c1C`, the growth is 46% [50 µM].

`c1ccc(-c2nc(N3CCOCC3)c3c4c(sc3n2)CCCCCC4)nc1`: the growth was 63.4%. As for `Cc1ccc(-c2nnc(COc3ccc(-c4nnc(N)s4)cc3)o2)cc1`, the growth was 107%.
